From PubChem BioAssay (NCI)
Compounds without any hit were thinned out: in the full panel of roughly 83,000, 20% have a hit.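 48-hour exposure, single concentration, 96-well plates; percent growth endpoint where 0 means no net growth. Active: below 10.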 Unmarked numbers belong to inactive results. Activity calls are given as the source filed them.

Experiments:
Assay in all cases: NCI-60 one-dose screen, 48 h (100 = growth as untreated, 0 = no growth, -100 = all killed)
[1] = tested on: NCI-H23 lung; details: 10 µM unless noted
[2] = tested on: NCI-H226 lung; details: 10 µM unless noted
[3] = tested on: NCI-H322M lung; details: 10 µM unless noted
[4] = tested on: HOP-62 NSCLC; details: 10 µM unless noted
[5] = tested on: NCI-H460 lung; details: 10 µM unless noted
[6] = tested on: 786-0 renal; details: 10 µM unless noted
[7] = tested on: MDA-MB-231 breast; details: 10 µM unless noted
[8] = tested on: SF-268 CNS; details: 10 µM unless noted
[9] = tested on: SF-539 CNS; details: 10 µM unless noted
[10] = tested on: M14 melanoma; details: 10 µM unless noted
[11] = tested on: HCT-15 colon; details: 10 µM
[12] = tested on: U251 CNS; details: 10 µM unless noted
[13] = tested on: UO-31 renal; details: 10 µM unless noted
[14] = tested on: SK-OV-3 ovarian; details: 10 µM unless noted
[15] = tested on: OVCAR-3 ovarian; details: 10 µM unless noted
[16] = tested on: MDA-MB-435 melanoma; details: 10 µM unless noted
[17] = tested on: SW-620 colon; details: 10 µM unless noted
[18] = tested on: MCF7 breast; details: 10 µM unless noted
[19] = tested on: HCT-116 colon; details: 10 µM unless noted
[20] = tested on: KM12 colon; details: 10 µM unless noted

SMILES | growth [1] | growth [2] | growth [3] | growth [4] | growth [5] | growth [6] | growth [7] | growth [8] | growth [9] | growth [10] | growth [11] | growth [12] | growth [13] | growth [14] | growth [15] | growth [16] | growth [17] | growth [18] | growth [19] | growth [20]
S=P(Nc1ccccc1)(Nc1ccccc1)c1ccccc1 | 92.5% | 112% | 107% | 90.7% | 103% | 94.6% | 90% | 90.8% | 95.8% | 97.7% | 104% | 92.1% | 87.7% | 108% | 103% | 101% | 103% | 109% | 81.1% | 102%
CCCCN(CCCC)CC(O)c1ccccc1 (stereo not drawn) | 100% | 113% | 105% | 114% | 110% | 103% | 104% | 114% | 114% | 100% | 104% | 100% | 100% | 111% | 108% | 105% | 102% | 105% | 114% | 104%
CCCCCN(CCCCC)CC(O)c1ccc(C)c(Cl)c1 (stereo not drawn) | 89.3% | 84.4% | 102% | 90.1% | 101% | 98.2% | 97.4% | 106% | 101% | 96% | 99.9% | 92.4% | 88.3% | 94.3% | – | 104% | 103% | 95.5% | 82.1% | 105%
Cc1ccc(C(=O)C2CN(C)CCC2(O)c2ccc(C)cc2)cc1 (stereo not drawn) | 103% | 113% | 113% | 140% | 111% | 113% | 116% | 110% | – | 113% | 103% | 104% | 99.6% | 122% | 119% | 106% | 105% | 98.1% | 107% | 109%
CC(/C=N/N=C(N)N)=N/N=C(N)N | 95.3% | 97.4% | 34.9% | 81.1% | 66.2% | 70.4% | 102% | 72.9% | 73.9% | 92.4% | 98% | 89.6% | 69.9% | 97.2% | 79.8% | 100% | 98.5% | 98.1% | 83.9% | 73.1%
CC1COC(=O)C1 (stereo not drawn) | 104% | 96.7% | 100% | 99.6% | 102% | 95.1% | 120% | 109% | 96.4% | 102% | 105% | 102% | 90.4% | 96.1% | 107% | 102% | 97.8% | 93.8% | 102% | 99.8%
CC[C@H](C)[C@H](NC(=O)Nc1ccccc1)C(=O)N(C)[C@H](C[C@@H](OC(C)=O)c1nc(C(=O)N[C@@H](Cc2ccccc2)C[C@H](C)C(=O)OC)cs1)C(C)C | 23.6% | 24.5% | 48.4% | 20.3% | 1.7% (active) | 18.1% | -4.27% (active) | 18.8% | -26.3% (active) | -7.55% (active) | 9.43% (active) | 7.23% (active) | 26.7% | 25.4% | -40.4% (active) | -36.7% (active) | 17% | 12.4% | 6.85% (active) | 4.31% (active)
[Br][Pb]([c]1ccccc1)([c]1ccccc1)[c]1ccccc1 | -88.8% (active) | -44.6% (active) | -100% (active) | -97.7% (active) | -100% (active) | -96.3% (active) | -92.2% (active) | -95.1% (active) | -90.6% (active) | -100% (active) | -77.8% (active) | -100% (active) | -99.8% (active) | -100% (active) | -99% (active) | -98.6% (active) | -95.3% (active) | -69.9% (active) | -100% (active) | -99.4% (active)
